A selection: hits, their analogues and other compounds. The true share with any hit is near 4%.
TWEAK-Fn14 inh = blocks TWEAK-Fn14 interaction in a reporter cell assay; 2% of 360,000 active; inhibition, % at 10 µM; TWEAK-stimulated Fn14 reporter cells, luciferase luminescence, 8 h; in the data active means inhibition above about 50%
Peg3 prom inh = Peg3 promoter activity inhibition. HeLa PEG-Prom luciferase reporter, luminescence, overnight. inhibition, % at 20 µM. AID 588405. 1.7% of 360,000 active;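 active means inhibition of at least 50% at 20 µM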
TROY signal inh = TROY signaling inhibition. Q293 LMP1-TROYcd NF-kB luciferase reporter, 4 h. inhibition, % at 10 µM. 0.98% of 360,000 active;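 active means compounds whose plate-normalised and pattern-corrected inhibition of the luciferase reporter signal at the single screening dose is 50% or more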
HIF-2a block = HIF-2a inhibition; 786-0 RCC cells HIF-2a reporter, luciferase luminescence, overnight; inhibition, % at 18.8 µM; 0.72% of 360,000 active; AID 624352;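 active means inhibition of the luminescence signal of 40% or more relative to plate controls, in a single-dose primary screen at 18.75 µM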
LMP1 NFkB inh = Epstein-Barr LMP1 NF-kappaB reporter inhibition | LMP1-induced NF-kappaB luciferase reporter cells, luminescence | inhibition, % at 12.5 µM | 0.69% of 350,000 active | AID 504558; in the data active means inhibition above about 41%; inconclusive means no clear call, values can overlap the other calls;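 further: 0% = neutral control wells and 100% = reference inhibitor control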
MITF TRPM1 inh = MITF TRPM1 promoter inhibition in SK-MEL-5 cells; SK-MEL-5 TRPM1 promoter luciferase, 24 h; inhibition, % at 12.5 µM; 0.83% of 330,000 active;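 active means mean inhibition across replicates of 60% or more, whatever share of single replicates reaches that level; inconclusive means some that reach 60%, reason not given; inactive means mean inhibition across replicates below 60%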
The depositor's hits bear a star.

What do the screens show for `C=C1C(C(=O)N2CCN(C)CC2)C1C(=O)N1CCN(C)CC1` (stereo not given)?
TWEAK-Fn14 inh: 3.0; Peg3 prom inh: 1.5; TROY signal inh: 10.0; HIF-2a block: -0.2; LMP1 NFkB inh: 7.7; MITF TRPM1 inh: -5.7

What do the screens show for `Brc1ccc(-c2nnc(-c3ccccc3Br)o2)cc1`?
TWEAK-Fn14 inh: 19.7; Peg3 prom inh: -234.6; TROY signal inh: 0.9; HIF-2a block: -197.6; LMP1 NFkB inh: -20.3; MITF TRPM1 inh: -77.6

What do the screens show for `S=C(Nc1ccccc1)Nc1ccccn1`?
TWEAK-Fn14 inh: -19.3; Peg3 prom inh: -66.5; TROY signal inh: -23.3; HIF-2a block: -119.9; LMP1 NFkB inh: -3.3

What do the screens show for `Cc1cccc(C)c1NC(=O)CNC(=O)c1cccc(S(=O)(=O)NCc2cccs2)c1`?
TWEAK-Fn14 inh: -3.0; Peg3 prom inh: -1.9; TROY signal inh: 0.0; HIF-2a block: 16.9; LMP1 NFkB inh: -1.3; MITF TRPM1 inh: -0.9

Results for CC(=O)NCCNc1nc2cc(-c3ccccc3CO)sc2c(=O)n1C ?
TWEAK-Fn14 inh: 5.5; Peg3 prom inh: -3.8; TROY signal inh: -19.4; HIF-2a block: 6.7

How did CCc1ccc2cccc3c2c1N=CN3C do in these assays?
TWEAK-Fn14 inh: 86.3*; Peg3 prom inh: 12.9; TROY signal inh: 18.7; HIF-2a block: 13.4; LMP1 NFkB inh: 7.0; MITF TRPM1 inh: -7.4

Results for CCCOc1cc(N(CC)CC)ccc1/C=C(/C#N)c1nc2ccc(C)cc2[nH]1 ?
TWEAK-Fn14 inh: -36.5; Peg3 prom inh: 10.4; TROY signal inh: 1.3; HIF-2a block: 2.0; LMP1 NFkB inh: -4.1; MITF TRPM1 inh: 6.6

How did C=CC[C@H](CC(=O)N[C@H](CO)Cc1ccccc1)C(=O)N[C@H](COC(=O)[C@@H](CC=C)Cc1ccc(F)cc1)Cc1c[nH]c2ccccc12 do in these assays?
TWEAK-Fn14 inh: 12.8; Peg3 prom inh: -9.5; TROY signal inh: 9.8; HIF-2a block: 10.2; LMP1 NFkB inh: 4.5; MITF TRPM1 inh: -12.6

Results for CC(C)(C)c1cc[n+](C2=C([O-])c3ccccc3C(=O)/C2=N\S(=O)(=O)c2cccs2)cc1 ?
TWEAK-Fn14 inh: 83.6*; Peg3 prom inh: 57.3*; TROY signal inh: 69.8*; HIF-2a block: 26.4

How did Cc1coc2cc3oc(=O)c(CCC(=O)N[C@@H](CCCNC(N)=O)C(=O)O)c(C)c3cc12 do in these assays?
TWEAK-Fn14 inh: -4.8; Peg3 prom inh: 7.5; TROY signal inh: 8.7; HIF-2a block: 5.5; LMP1 NFkB inh: -8.4; MITF TRPM1 inh: 1.4

How did CCCCCCCCCCCCCCC[C@@H](O)[C@@H](N)CO do in these assays?
TWEAK-Fn14 inh: 1.6; Peg3 prom inh: 51.5*; TROY signal inh: 8.3; HIF-2a block: 16.2; LMP1 NFkB inh: 7.0; MITF TRPM1 inh: 28.9

How did S=C(NCCCN1CCOCC1)N1CCN(c2nc(-c3ccc(Cl)cc3)cs2)CC1 do in these assays?
TWEAK-Fn14 inh: 36.7; Peg3 prom inh: 75.5*; TROY signal inh: 45.4; HIF-2a block: 5.6; LMP1 NFkB inh: 44.1*; MITF TRPM1 inh: 31.0

How did NC(=O)c1oc2ccccc2c1NC(=O)c1ccc(F)cc1 do in these assays?
TWEAK-Fn14 inh: 7.4; Peg3 prom inh: 11.6; TROY signal inh: 3.1; HIF-2a block: 7.8; LMP1 NFkB inh: -4.0

Results for O=C(NNc1nc2ccc(Cl)cc2s1)c1cc(-c2cccs2)nc2ccccc12 ?
TWEAK-Fn14 inh: 58.1*; Peg3 prom inh: 87.1*; TROY signal inh: 39.1; HIF-2a block: 14.4; LMP1 NFkB inh: 27.2; MITF TRPM1 inh: 6.3

How did COC(=O)C1=C(C)N(CC2CC2)C(=NCc2cccc(Cl)c2)N[C@H]1c1ccccc1 do in these assays?
TWEAK-Fn14 inh: 8.2; Peg3 prom inh: 15.7; TROY signal inh: 7.5; HIF-2a block: -0.8; LMP1 NFkB inh: -1.2; MITF TRPM1 inh: -7.8

How did CCN(CC)CCNc1ncnc2c1sc1nc(N3CCCC3)c3c(c12)CC(C)(C)OC3 do in these assays?
TWEAK-Fn14 inh: -2.8; Peg3 prom inh: 78.8*; TROY signal inh: 11.2; HIF-2a block: 29.6; LMP1 NFkB inh: -27.3; MITF TRPM1 inh: 40.3

Results for COc1cccc(CN2CCC2(C)C(=O)Nc2cccc(Oc3ccccc3)c2)c1OC (stereo not given) ?
TWEAK-Fn14 inh: 27.7; Peg3 prom inh: 12.7; TROY signal inh: 12.8; HIF-2a block: 12.6

How did O=C(COc1ccccc1Cl)NCc1ccncc1 do in these assays?
TWEAK-Fn14 inh: 1.3; Peg3 prom inh: 11.6; TROY signal inh: -10.4; HIF-2a block: 2.7; LMP1 NFkB inh: -38.5; MITF TRPM1 inh: -4.6

What do the screens show for `CCCSc1nnc(CSc2nc3ccccc3s2)n1-c1ccccc1`?
TWEAK-Fn14 inh: 18.1; Peg3 prom inh: 29.7; TROY signal inh: 53.1*; HIF-2a block: 9.5; LMP1 NFkB inh: 7.6; MITF TRPM1 inh: 14.0

What do the screens show for `CCN(CC)C(=O)C1c2ccccc2Oc2ccccc21`?
TWEAK-Fn14 inh: 60.7*; Peg3 prom inh: 17.0; TROY signal inh: -14.3; HIF-2a block: 21.5; LMP1 NFkB inh: -1.5; MITF TRPM1 inh: -12.3

What do the screens show for `CC(=O)CSc1nc(N)c(C#N)c(-c2cccs2)c1C#N`?
TWEAK-Fn14 inh: 51.7*; Peg3 prom inh: 20.4; TROY signal inh: 11.6; HIF-2a block: 6.4; LMP1 NFkB inh: 2.1; MITF TRPM1 inh: -5.8

How did Cc1ccc(NC2CCCN(C(=O)C3CCCCC3)C2)cc1C (stereo not given) do in these assays?
TWEAK-Fn14 inh: 69.4*; Peg3 prom inh: 24.9; TROY signal inh: -20.7; HIF-2a block: 4.4; LMP1 NFkB inh: -9.2; MITF TRPM1 inh: 6.7

Results for COc1ccc(C)c2sc(N(CCN(C)C)C(=O)/C=C/c3cccs3)nc12 ?
TWEAK-Fn14 inh: -1.2; Peg3 prom inh: 50.5*; TROY signal inh: -38.1; HIF-2a block: 8.4; LMP1 NFkB inh: 0.1; MITF TRPM1 inh: 88.4*

How did CSc1ncnc2[nH]ccc12 do in these assays?
TWEAK-Fn14 inh: 48.6; Peg3 prom inh: -1.6; TROY signal inh: -4.2; HIF-2a block: -5.8; LMP1 NFkB inh: 5.5; MITF TRPM1 inh: 0.4

How did O=C(NCCN1CCN(c2ccccc2)CC1)c1ccc2c(c1)[nH]c(=S)n1c3ccccc3nc21 do in these assays?
TWEAK-Fn14 inh: -12.6; Peg3 prom inh: 50.4*; TROY signal inh: 4.5; HIF-2a block: 27.2; LMP1 NFkB inh: -29.1; MITF TRPM1 inh: 3.7

How did c1ccc(-c2nc(-c3ccccn3)nc(-c3ccccn3)n2)nc1 do in these assays?
TWEAK-Fn14 inh: -1.1; Peg3 prom inh: 25.0; TROY signal inh: 3.5; HIF-2a block: 9.6; LMP1 NFkB inh: -3.5; MITF TRPM1 inh: 23.5

What do the screens show for `COC(=O)c1cnc(Nc2nc(C(N)Cc3ccc(Cl)cc3)cs2)nc1C(F)(F)F` (stereo not given)?
TWEAK-Fn14 inh: -38.7; Peg3 prom inh: 95.9*; TROY signal inh: 0.4; HIF-2a block: 17.4

Source: PubChem BioAssay (several laboratories)
